This is a sample that favours compounds with a hit; in the whole collection about 17% have one here.
HepG2 tox: kills HepG2 cells in TGF-b inhibitor counter-screen | 410,000 tested, 0.76% active | HepG2 CAGA-GFP viability, ATP luminescence, 18 h | Potency, µM (highest dose often 46.1 µM), for inactives: at the highest dose activity change, negative = cytotoxicity, most hits filed as cytotoxic | AID 588856
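HepG2 CAGA-GFP cells (1000/well, DMEM with 1% FBS) received compound, then TGF-beta at 500 pg/mL final, and were incubated 18 hours at 37 degrees C. Viability was read by CellTiter-Glo luminescence. Media-only wells were set as complete cell-killing and DMSO as no toxicity.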
TDP1 cell CPT: DT40-hTDP1 cell growth loss with CPT; chicken DT40 Tdp1-/-;hTDP1 cells + 20 nM CPT, ATP luminescence, 48 h; Potency, µM (titrated, usually from 46.2 µM), for the others: top-dose activity change, negative = growth inhibition, hits mostly inhibitors; 420,000 tested, 12% active; further: on the % scale 0 is the no-effect control and ±100 the full control effect; nearly all actives have a fitted effect of over 55% in size
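Chicken DT40 Tdp1-/- cells stably complemented with human TDP1 were seeded at 400 cells/well in medium containing 20 nM camptothecin, exposed to pin-transferred compounds, and grown at 37 °C for at least 48 hr. Viability was read as ATP luminescence.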
TDP1 cell noCPT: qHTS for Inhibitors of human tyrosyl-DNA phosphodiesterase 1 (TDP1): qHTS in cells in absence of CPT; DT40 Tdp1-/- hTDP1 cells, no CPT, ATP luminescence, 48 h; AID 686978, 2013; 420,000 tested, 15% active; Potency, µM (highest dose often 46.2 µM), for inactives: at the highest dose activity change, negative = growth inhibition, hits mostly inhibitors; further: on the % scale 0 is the no-effect control and ±100 the full control effect; nearly all actives have a fitted effect of over 55% in size
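Stably hTDP1-transfected Tdp1-null chicken DT40 cells were treated with library compounds minus camptothecin and grown for at least 48 hr at 37 °C, after which cellular ATP was quantified by luminescence.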
ATXN2 expr inh: reduces ATXN2 reporter expression in HEK-293 cells; 360,000 tested, 0.72% active; Potency, µM (doses to about 57 µM), for the others: at the highest dose activity change, negative = inhibition, most hits filed as inhibitors; HEK-293 ATXN2-luciferase reporter, luminescence, 24 h; further: on the % scale 0 is the no-effect control and ±100 the full control effect; nearly all actives have a fitted effect of over 55% in size
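ATXN2-luciferase reporter cells (luciferase flanked by upstream and downstream ATXN2 gene portions) were treated 24 h at 37 °C with compounds at up to 57 uM. SteadyGlo luminescence gave expression; GF-AFC fluorescence gave viability.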
S2 tox: cell viability loss in ATXN counter-screen; S2 cells (HEK-293 line with an ATXN2-luciferase reporter) viability, CellTiter-Fluor protease fluorescence, 24 h; Potency, µM (series often up to 56.7 µM), usual class: cytotoxic; 400,000 tested, 0.49% active; further: nearly all actives have a fitted effect of over 40% in size
TGFb SMAD3 inh: TGF-b pathway inhibition; HepG2 CAGA-GFP TGF-b/SMAD3 reporter, GFP fluorescence, 18 h; TGF-beta stimulated, 500 pg/mL final; Potency, µM (top dose mostly 46.1 µM), for inactives: at the top dose activity, negative = inhibition, actives largely listed as inhibitors; 410,000 tested, 1.2% active; AID 588855; further: on the % scale 0 is the no-effect control and ±100 the full control effect; nearly all actives have a fitted effect of over 65% in size
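Per well, imaged GFP fluorescence of HEPG2 CAGA-GFP cells gives the signal; cells get compound, then TGF-beta (500 pg/mL final), 18 h at 37 degrees C; %Activity versus -TGF-beta and +DMSO controls.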
* = called active by the depositor; i = inactive; ? = inconclusive; nt = not tested or not shown. The call rests on the fitted dose curve; in most records, active means well fitted curve in the direction sought with a large enough effect; inconclusive means small, poorly fitted or top-dose-only effect, or another doubt; inactive means no such curve, though single readings can be large; an effect the other way counts as inactive or inconclusive. Potency means the concentration at half of the fitted maximal effect.

SMILES	HepG2 tox	TDP1 cell CPT	TDP1 cell noCPT	ATXN2 expr inh	S2 tox	TGFb SMAD3 inh
O=c1c2ccccc2sn1-c1cc(S(=O)(=O)N2CCOCC2)ccc1N1CCCC1	-9.0%	5.8µM*	11.6µM*	-11.7%	i	-27.1%
CCOC(=O)c1nc(N2CCN(c3ccc(F)cc3)CC2)c2c(C)noc2n1	-20.8%	-23.3%	-13.4%	-8.4%	i	-18.7%
COc1ccc(OC)c(NC(=O)Nc2cccc(OCc3cc(=O)n4cc(C)ccc4n3)c2)c1	1.1%	8.2µM*	18.4µM*	nt	nt	?
COc1cccc(Cn2c(=O)n(Cc3ccco3)c(=O)c3oc4ccccc4c32)c1	-34.4%	?	23.1µM*	nt	nt	-10.2%
COc1ccc(C2=NN(C(C#N)c3ccc(OC)cc3)C(c3ccccc3)C2)cc1 (stereo not given)	-21.3%	?	?	64.2%	i	-11.8%
CC1=NN(c2nc(N)nc(/C(C#N)=C/c3ccc([N+](=O)[O-])o3)n2)C(C)(C)C1	-26.9%	0.581µM*	0.461µM*	?	?	?
COc1ccc(CC(=O)Nc2nc3c(s2)CC(C(C)(C)C)CC3)cc1 (stereo not given)	-50.1%	?	?	20.8%	?	?
O=C(NCCCCc1ccccc1)c1nn(-c2ccccc2F)nc1CO	-33.1%	?	?	nt	nt	0.0%
Cc1cc2[nH]c3c4ccccc4nc(C)c3c2cc1C	17.8µM*	3.66µM*	2.59µM*	?	nt	12.6µM*
Cc1ccc(N2CCN(C(=O)CCS(=O)(=O)c3cc4c(cc3Cl)NC(=O)CO4)CC2)c(C)c1	-30.4%	23.1µM*	20.6µM*	6.4%	?	?
COc1ccc(-n2nc(C(=O)c3cccs3)cc(-c3nc4ccccc4[nH]3)c2=N)cc1	-25.9%	5.8µM*	5.8µM*	?	?	19.7%
COc1ccc(NC(=O)CCS(=O)(=O)c2nc(-c3cccs3)cc(C(F)(F)F)n2)cc1	-88.7%	4.61µM*	5.17µM*	nt	nt	10µM*
Cc1ccc(-n2nnnc2-c2cccnc2)cc1	-13.1%	-8.3%	6.6%	nt	i	-19.9%
C=CCNC(=S)/N=c1/ccccn1CC	-3.3%	-27.6%	?	-0.3%	?	?
Cc1cccc(Nc2nnc(-c3ccc(C)c(S(=O)(=O)NCC4CCCO4)c3)c3ccccc23)c1 (stereo not given)	-0.3%	23.1µM*	6.51µM*	?	?	?
CC(C)(C)c1ccc(CC(=O)N2CCC2(C)C(=O)Nc2ccc(F)cc2F)cc1 (stereo not given)	-19.9%	23.1µM*	16.4µM*	-22.8%	i	-11.7%
Cc1ccc(NC(=O)c2cccc(OCc3c(C)noc3C)c2)c(C)c1	-3.7%	-10.2%	-16.2%	0.6%	i	-16.5%
CCCCOCCCNC(=O)C[C@@H]1C[C@@]2(C(=O)OC)CC(C)(C)CC=C2N(CCc2ccc(OC)c(OC)c2)C1=O	nt	?	14.6µM*	nt	nt	nt
Cc1ccc(S(=O)(=O)N2CCCCCC2)cc1[N+](=O)[O-]	11.4%	?	10.3µM*	4.9%	i	4.7%
CCN(CC)CCCN(C(=O)c1cccs1)c1nc(-c2ccc(OC)cc2)cs1	-44.3%	18.4µM*	20.6µM*	-30.5%	?	-19.5%
COc1ccc(-n2cnc3ccccc32)cc1	-4.4%	?	-21.1%	7.9%	i	-21.5%
Cc1ccc(C2=NN=C(NC(=O)CSc3nncn3C)SC2)cc1	7.9%	?	?	12.2%	i	0.0%
COc1ccc(C2=CC(=O)N(Nc3ccccc3)C2=O)cc1	-151.0%	18.4µM*	20.6µM*	-26.5%	i	?

High-throughput results as filed in PubChem.
